Data taken from PubChem BioAssay AID1159580 (chemical genetic matrix, 2015).
Several values for one entry are separate records, joined by “and”; a condition that tells them apart may be missing. Identical values can stand only once. Among all 5,500 compounds or so, about 2,000 (36%) were called active. Another 18% or so got no clear call; they are omitted. No stated cut-off is given here; in the data, active means normalized growth mostly below about 0.91 (no sharp cut-off); inconclusive means no clear call, values can overlap the other calls; inactive means mostly above about 0.92. This is one part of the list. Where a structure was tested more than once in an assay, its records may differ in their call.

Assay: chemical genetic growth profiling, strain panel (AID 1159580);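 further: tested at 20 µM; growth read once vehicle control cultures reached saturation at 30 °C; 1 = growth at the plate median or of vehicle wells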
Conditions: growth OD
[1] = S. cerevisiae deletion strains, locus YAL013W, strain DEP1, stronger effect = lower value
[2] = S. cerevisiae deletion strains, locus YAL040C, strain CLN3, stronger effect = lower value
[3] = S. cerevisiae deletion strains, locus YCL061C, strain MRC1 (second series), stronger effect = lower value
[4] = S. cerevisiae deletion strains, locus YDR363W, strain ESC2, stronger effect = lower value
[5] = S. cerevisiae deletion strains, locus YER002W, strain NOP16, stronger effect = lower value
[6] = S. cerevisiae deletion strains, locus YJR075W, strain HOC1, stronger effect = lower value
[7] = S. cerevisiae deletion strains, locus YNL153C, strain GIM3, stronger effect = lower value
[8] = S. cerevisiae deletion strains, locus YNL175C, strain NOP13, stronger effect = lower value
[9] = S. cerevisiae deletion strains, locus YNL197C, strain WHI3, stronger effect = lower value
[10] = S. cerevisiae deletion strains, locus YNL224C, strain SQS1, stronger effect = lower value
[11] = S. cerevisiae deletion strains, locus YOR083W, strain WHI5 (second series), stronger effect = lower value
[12] = S. cerevisiae deletion strains, locus YPL055C, strain LGE1, stronger effect = lower value
[13] = S. cerevisiae deletion strains, locus YDL101C, strain DUN1, stronger effect = lower value
[14] = S. cerevisiae deletion strains, locus YDR150W, strain NUM1, stronger effect = lower value
[15] = S. cerevisiae deletion strains, locus YHR030C, strain SLT2, stronger effect = lower value
[16] = S. cerevisiae deletion strains, locus YPL241C, strain CIN2, stronger effect = lower value

Measured: normalized growth

CC(C)[C@@H](CO)Nc1nc(Nc2cccc(Cl)c2)c2ncn(C(C)C)c2n1
inactive: [1] 1.01 | [2] 1.01 | [3] 1.01 | [4] 1.02 | [5] 1.04 | [6] 1.02 | [7] 0.894 | [8] 0.982 | [9] 0.994 | [10] 0.989 | [11] 0.913 | [12] 1.02

COc1cc2ncnc(Nc3cccc(Cl)c3)c2cc1OC
inactive: [1] 0.962 and 0.936 | [2] 1.03 | S. cerevisiae deletion strains, locus YBR229C, strain ROT2, stronger effect = lower value 0.962 | [3] 0.987 | S. cerevisiae deletion strains, locus YCL061C, strain MRC1, stronger effect = lower value 0.956 | [13] 0.985 | [14] 0.915 and 0.999 | [4] 0.968 | [5] 0.976 | S. cerevisiae deletion strains, locus YGR078C, strain PAC10, stronger effect = lower value 0.968 and 0.958 | S. cerevisiae deletion strains, locus YGR229C, strain SMI1, stronger effect = lower value 0.97 | [15] 0.882 | S. cerevisiae deletion strains, locus YHR087W, strain rtc3, stronger effect = lower value 0.95 | [6] 0.906 | S. cerevisiae deletion strains, locus YLR039C, strain RIC1, stronger effect = lower value 1.03 | S. cerevisiae deletion strains, locus YLR058C, strain SHM2 (second series), stronger effect = lower value 0.981 | S. cerevisiae deletion strains, locus YLR262C, strain YPT6, stronger effect = lower value 1.02 | S. cerevisiae deletion strains, locus YMR219W, strain ESC1, stronger effect = lower value 0.986 | S. cerevisiae deletion strains, locus YMR263W, strain SAP30, stronger effect = lower value 0.91 | [7] 0.974 | [8] 0.954 | [9] 0.982 | [10] 0.965 | S. cerevisiae deletion strains, locus YNL298W, strain CLA4 (second series), stronger effect = lower value 0.883 | S. cerevisiae deletion strains, locus YNL322C, strain KRE1, stronger effect = lower value 0.99 | [11] 0.89 | [12] 0.815 and 0.967 | S. cerevisiae strains, strain wild type, stronger effect = lower value 0.926
active: S. cerevisiae deletion strains, locus YDL134C, strain PPH21, stronger effect = lower value 0.877 | S. cerevisiae deletion strains, locus YEL061C, strain CIN8, stronger effect = lower value 0.834 | S. cerevisiae deletion strains, locus YLR085C, strain ARP6, stronger effect = lower value 0.46 | S. cerevisiae deletion strains, locus YML094W, strain GIM5, stronger effect = lower value 0.828 | S. cerevisiae deletion strains, locus YNR030W, strain Alg12, stronger effect = lower value 0.82 | [16] 0.831 | S. cerevisiae deletion strains, locus YPR135W, strain CTF4, stronger effect = lower value 0.533
0.562 (active) and 0.979 (inactive): S. cerevisiae deletion strains, locus YMR307W, strain GAS1, stronger effect = lower value

CN(C)c1cc2c(Nc3ccc4c(cnn4Cc4ccccc4)c3)ncnc2cn1
inactive: [1] 0.994 | [2] 0.971 | [3] 1.01 | [14] 1.01 | [4] 0.998 | [5] 0.98 | [6] 1.01 | S. cerevisiae deletion strains, locus YNL128W, strain TEP1, stronger effect = lower value 1 | [8] 0.995 | [9] 1 | [10] 1.02 | [11] 0.954 | [16] 1

COc1cc(C2CC(=S)Nc3ccccc3S2)cc(OC)c1OC (configuration not stated)
inactive: S. cerevisiae deletion strains, locus YAR019C, strain CDC15, stronger effect = lower value 0.99 | S. cerevisiae deletion strains, locus YBL105C, strain PKC1, stronger effect = lower value 0.986 | S. cerevisiae deletion strains, locus YBR135W, strain CKS1, stronger effect = lower value 0.993 | S. cerevisiae deletion strains, locus YBR136W, strain MEC1, stronger effect = lower value 0.992 | S. cerevisiae deletion strains, locus YBR160W, strain CDC28, stronger effect = lower value 1 | S. cerevisiae deletion strains, locus YDL017W, strain CDC7, stronger effect = lower value 0.998 | S. cerevisiae deletion strains, locus YDL028C, strain MPS1, stronger effect = lower value 0.981 | [13] 0.987 | S. cerevisiae deletion strains, locus YDL108W, strain KIN28, stronger effect = lower value 0.978 | S. cerevisiae deletion strains, locus YDL132W, strain cdc53, stronger effect = lower value 0.999 | S. cerevisiae deletion strains, locus YDL214C, strain PRR2, stronger effect = lower value 0.923 | S. cerevisiae deletion strains, locus YDR052C, strain DBF4, stronger effect = lower value 0.995 | S. cerevisiae deletion strains, locus YDR054C, strain cdc34, stronger effect = lower value 0.986 | S. cerevisiae deletion strains, locus YDR226W, strain ADK1, stronger effect = lower value 0.99 | S. cerevisiae deletion strains, locus YDR477W, strain SNF1, stronger effect = lower value 0.969 | S. cerevisiae deletion strains, locus YER123W, strain YCK3, stronger effect = lower value 0.881 | S. cerevisiae deletion strains, locus YER133W, strain GLC7, stronger effect = lower value 0.941 | S. cerevisiae deletion strains, locus YFL009W, strain cdc4, stronger effect = lower value 0.988 | S. cerevisiae deletion strains, locus YFL029C, strain CAK1, stronger effect = lower value 0.988 | S. cerevisiae deletion strains, locus YFR003C, strain YPI1, stronger effect = lower value 0.99 | S. cerevisiae deletion strains, locus YFR019W, strain FAB1, stronger effect = lower value 0.945 | S. cerevisiae deletion strains, locus YFR028C, strain CDC14, stronger effect = lower value 0.993 | S. cerevisiae deletion strains, locus YGR040W, strain KSS1, stronger effect = lower value 0.94 | S. cerevisiae deletion strains, locus YGR052W, strain FMP48, stronger effect = lower value 1.02 | S. cerevisiae deletion strains, locus YGR092W, strain DBF2, stronger effect = lower value 0.94 | [15] 1.07 | S. cerevisiae deletion strains, locus YHR079C, strain IRE1, stronger effect = lower value 1.04 | S. cerevisiae deletion strains, locus YHR082C, strain KSP1, stronger effect = lower value 1.06 | S. cerevisiae deletion strains, locus YHR205W, strain SCH9, stronger effect = lower value 0.974 | S. cerevisiae deletion strains, locus YIL147C, strain SLN1, stronger effect = lower value 0.98 | S. cerevisiae deletion strains, locus YJL095W, strain BCK1, stronger effect = lower value 1.08 | S. cerevisiae deletion strains, locus YJL128C, strain PBS2, stronger effect = lower value 0.942 | S. cerevisiae deletion strains, locus YJL157C, strain FAR1, stronger effect = lower value 0.928 | S. cerevisiae deletion strains, locus YJR016C, strain ILV3, stronger effect = lower value 1 | S. cerevisiae deletion strains, locus YJR066W, strain TOR1 (second series), stronger effect = lower value 0.937 | S. cerevisiae deletion strains, locus YJR066W, strain TOR1, stronger effect = lower value 1.08 | S. cerevisiae deletion strains, locus YKL048C, strain ELM1, stronger effect = lower value 0.975 | S. cerevisiae deletion strains, locus YKL067W, strain YNK1, stronger effect = lower value 0.946 | S. cerevisiae deletion strains, locus YKL101W, strain HSL1, stronger effect = lower value 0.951 | S. cerevisiae deletion strains, locus YKL193C, strain SDS22, stronger effect = lower value 0.994 | S. cerevisiae deletion strains, locus YKL203C, strain TOR2, stronger effect = lower value 1.03 | S. cerevisiae deletion strains, locus YLR113W, strain HOG1, stronger effect = lower value 1 | S. cerevisiae deletion strains, locus YLR133W, strain CKI1, stronger effect = lower value 0.978 | S. cerevisiae deletion strains, locus YLR403W, strain SFP1, stronger effect = lower value 0.967 | S. cerevisiae deletion strains, locus YML070W, strain DAK1, stronger effect = lower value 0.914 | S. cerevisiae deletion strains, locus YMR001C, strain CDC5, stronger effect = lower value 0.993 | S. cerevisiae deletion strains, locus YMR205C, strain PFK2 (second series), stronger effect = lower value 0.95 | S. cerevisiae deletion strains, locus YMR277W, strain FCP1, stronger effect = lower value 0.999 | S. cerevisiae deletion strains, locus YNL006W, strain LST8, stronger effect = lower value 0.994 | S. cerevisiae deletion strains, locus YNL020C, strain ARK1, stronger effect = lower value 0.961 | S. cerevisiae deletion strains, locus YNL161W, strain CBK1, stronger effect = lower value 0.995 | S. cerevisiae deletion strains, locus YNL183C, strain NPR1, stronger effect = lower value 1.06 | S. cerevisiae deletion strains, locus YNL207W, strain RIO2, stronger effect = lower value 0.987 | S. cerevisiae deletion strains, locus YNL222W, strain SSU72, stronger effect = lower value 0.974 | S. cerevisiae deletion strains, locus YNL307C, strain MCK1 (second series), stronger effect = lower value 0.963 | S. cerevisiae deletion strains, locus YOL078W, strain AVO1, stronger effect = lower value 0.985 | S. cerevisiae deletion strains, locus YOL136C, strain PFK27, stronger effect = lower value 0.939 | S. cerevisiae deletion strains, locus YOR061W, strain CKA2, stronger effect = lower value 0.944 | S. cerevisiae deletion strains, locus YOR119C, strain RIO1, stronger effect = lower value 1.01 | S. cerevisiae deletion strains, locus YOR231W, strain MKK1, stronger effect = lower value 1.03 | S. cerevisiae deletion strains, locus YOR329C, strain SCD5, stronger effect = lower value 0.999 | S. cerevisiae deletion strains, locus YPL031C, strain PHO85, stronger effect = lower value 0.953 | S. cerevisiae deletion strains, locus YPL153C, strain RAD53, stronger effect = lower value 0.945 | S. cerevisiae deletion strains, locus YPL204W, strain HRR25, stronger effect = lower value 0.962 | S. cerevisiae deletion strains, locus YPL209C, strain IPL1, stronger effect = lower value 0.983 | S. cerevisiae deletion strains, locus YPL256C, strain CLN2, stronger effect = lower value 1.05 | S. cerevisiae deletion strains, locus YPR025C, strain CCL1, stronger effect = lower value 0.994 | S. cerevisiae deletion strains, locus YPR106W, strain ISR1, stronger effect = lower value 0.992 | S. cerevisiae deletion strains, locus YPR111W, strain DBF20, stronger effect = lower value 0.981 | S. cerevisiae deletion strains, strain NNK1, stronger effect = lower value 0.988 | S. cerevisiae deletion strains, strain TSCII, stronger effect = lower value 0.999
